# Screening data: PubChem, National Center for Advancing Translational Sciences (NCATS)
# KB-3-1 cytotox = kills parental KB-3-1 adenocarcinoma cells. KB-3-1 viability, CellTiter-Glo ATP luminescence, 72 h. 1.4% of 400,000 active. Potency, µM (highest dose often 46.1 µM), usual class: cytotoxic; note: nearly all actives have a fitted effect of over 60% in size
#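 Luminescent ATP read-out (CellTiter-Glo) measures survival of drug-naive KB-3-1 cells after 72 h compound exposure at 37 °C. Titration series was screened from lowest to highest concentration, with DMSO vehicle plates as background controls.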
# KB-V1 MDR tox = kills drug-selected multidrug resistant KB-V1 cells; KB-V1 MDR cells viability, CellTiter-Glo, 72 h; Potency, µM (highest dose often 46.1 µM), hits mostly cytotoxic; 3.4% of 400,000 active; note: nearly all actives have a fitted effect of over 60% in size
#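 Potencies derive from concentration-effect curves fitted to normalized luminescence (CellTiter-Glo) of KB-V1 cells treated for 72 h at 37 degrees C in phenol-red-free DMEM containing 10% FBS.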
# DT40 TDP1 no CPT = qHTS for Inhibitors of human tyrosyl-DNA phosphodiesterase 1 (TDP1): qHTS in cells in absence of CPT; DT40 Tdp1-/- hTDP1 cells, no CPT, ATP luminescence, 48 h; Potency, µM (titrated, usually from 46.2 µM), actives largely listed as inhibitors; 15% of 420,000 active; AID 686978, 2013; note: nearly all actives have a fitted effect of over 55% in size
#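 Seeded 400 DT40-hTDP1 cells/well (vehicle DMSO, no 20 nM CPT); pinned compounds; ≥48 hr at 37 °C; CellTiter-Glo luminescence as viability measure.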
# HT1080 IDH1KD tx = HT-1080 IDH1 knockdown cell toxicity (counter line); HT-1080 IDH1 knockdown viability, ATP luminescence, 48 h; Potency, µM (top dose mostly 46.1 µM), most hits filed as cytotoxic; 2% of 360,000 active
#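 Knockdown cells (IDH1KD HT-1080) received compounds 2 h after plating at 750 cells/well and were kept 48 h at 37 °C in 5% FBS RPMI. A CellTiter-Glo luminescence read gave % activity for curve fitting.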
# TDP1 cell CPT = DT40-hTDP1 cell growth loss with CPT | chicken DT40 Tdp1-/-;hTDP1 cells + 20 nM CPT, ATP luminescence, 48 h | Potency, µM (highest dose often 46.2 µM), usual class: inhibitors | 12% of 420,000 active; note: nearly all actives have a fitted effect of over 55% in size
#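 Chicken DT40 Tdp1-/- cells stably complemented with human TDP1 were seeded at 400 cells/well in medium containing 20 nM camptothecin, exposed to pin-transferred compounds, and grown at 37 °C for at least 48 hr. Viability was read as ATP luminescence.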
# HT1080NT lethal = kills 2HG-producing HT-1080-NT fibrosarcoma cells; HT-1080-NT fibrosarcoma viability, CellTiter-Glo ATP luminescence, 48 h; Potency, µM (titrated, usually from 46.1 µM), hits mostly cytotoxic; 1.6% of 360,000 active; AID 686970;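 note: NT is the 2HG producing partner of a matched IDH1 knockdown line; nearly all actives have a fitted effect of over 55% in size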
#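 750 cells/well, RPMI + 5% FBS; 2 h settle, compound pin-transfer, 48 h at 37 degrees C. CellTiter-Glo 10 min RT, luminescence. Normalized to DMSO and media-only wells.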
# Hits are given with their value; - = inactive; ? = inconclusive; . = no result given; ! = not confirmed by another sample; [ ] = another dose, or the depositor's remark. A selection: hits, their analogues and other compounds. The true share with any hit is near 19%. Calls come from the whole dose curve; as a rule, active = well fitted curve in the direction sought with a large enough effect; inconclusive = small, poorly fitted or top-dose-only effect, or another doubt; inactive = no such curve, though single readings can be large; an effect the other way counts as inactive or inconclusive.
SMILES,KB-3-1 cytotox,KB-V1 MDR tox,DT40 TDP1 no CPT,HT1080 IDH1KD tx,TDP1 cell CPT,HT1080NT lethal
CC(=O)c1cc2c(cc1NC(=O)c1cc(C)nn1-c1ccccc1)OCO2,5.8µM,-,3.7µM,-,5.2µM,-
COCCN1C(=O)COc2ccccc2C1C(=O)NC(C)(C)C (stereo unspecified),-,?,-,-,-,-
Cc1ccc(C)c(NC(=O)N2CCN3CCCCC3C2)c1 (stereo unspecified),.,.,-,.,-,.
Cc1nc(C(C)NC(=O)c2cc(COc3ccc(F)c(F)c3)on2)cs1 (stereo unspecified),?,-,?,-,?,-
COc1ccc(N2CC(NC(=O)/C=C\c3ccc4c(c3)OCO4)CC2=O)cc1OC (stereo unspecified),-,-,-,.,-,.
COc1ccc(C(=O)Nc2ccc(-c3cc4ccccc4oc3=O)c(C)c2)cc1Br,-,?,?,.,?,.
Cc1ccc2c(c1)NC(=O)C(CC(=O)Nc1ccccc1Cl)O2 (stereo unspecified),.,.,-,.,-,.
CSCCC(NC(=O)/C(=C/c1ccco1)NC(=O)c1ccco1)C(=O)O (stereo unspecified),-,-,?,-,-,-
CCc1cc2cc(C)cc(C)c2nc1Cl,-,-,?,-,-,-
O=C1/C(=C/c2ccncc2)SC(=S)N1C1CCS(=O)(=O)C1 (stereo unspecified),?,?,8.2µM,-,5.8µM,?
CCN(C(=O)COC(=O)c1nccnc1N)c1cccc2ccccc12,-,-,-,-,-,-
CCOc1ccc(-n2cc(-c3ccccc3)c3c(NC4CCCC4)ncnc32)cc1,.,.,13µM,.,15µM,.
Cc1nnc(N/N=C/c2cccc(OCc3ccc(Cl)c(Cl)c3)c2)n1N,-,?,?,-,?,-
C/C(=C(/CCO)SSCC1CCCO1)N(C=O)Cc1cnc(C)nc1N (stereo unspecified),-,-,21.1µM,-,21.1µM!,-
C[C@H]1CN([C@@H](C)CO)C(=O)CCCn2cc(nn2)CO[C@@H]1CN(C)C(=O)Cc1ccccc1,?,-,-,-,-,-
COC(=O)c1ccc(Cn2c(C)c(C(=O)NCc3ccc(C#N)cc3)sc2=O)o1,-,23µM,-,?,-,-
COC(=O)c1ccc(Sc2nnnn2-c2ccccc2)c([N+](=O)[O-])c1,?,?,23.1µM,?,16.4µM,?
COc1cccc(NC(=O)CN2C(=O)NC3(CCCc4ccccc43)C2=O)c1 (stereo unspecified),-,-,-,-,-,-
O=C(CSc1ccc(-c2cccc([N+](=O)[O-])c2)nn1)N1CCCCC1,-,-,?,-,-,-
O=C(NC1CCCC1)C1c2ccccc2OCC(=O)N1Cc1ccc2c(c1)OCO2 (stereo unspecified),-,-,?,-,-,-
CCOC(=O)C1(Cc2cccc(F)c2)CCN(Cc2cnc(C)s2)CC1,-,?,23µM,-,26µM,-
CN(Cc1ccccc1)C(=O)CNC(=O)C12CC3CC(CC(C3)C1)C2,-,-,-,-,-,-
c1ccc2c(c1)oc1c(NCCCn3ccnc3)ncnc12,-,-,-,-,?,-
C[C@@H]1CCC(=O)N(C[C@@H](C)CSc2ccccc2)CC1,-,?,?,-,?,-
O=C(OCc1cc(=O)n2nc(-c3cccs3)sc2n1)c1ccccc1Cl,-,-,-,.,-,.
SMILES,KB-3-1 cytotox,KB-V1 MDR tox,DT40 TDP1 no CPT,HT1080 IDH1KD tx,TDP1 cell CPT,HT1080NT lethal
CC1Cc2ccccc2N1C(=O)COc1nc2ccccc2nc1N1CCOCC1 (stereo unspecified),-,?,9.2µM,-,7.3µM,-
Cc1[nH]c(=S)[nH]c(=O)c1CCOc1ccccc1,?,?,?,-,-,-
O=C(c1cccc(S(=O)(=O)N2CCN(c3ccccc3)CC2)c1)N1CCCCCCC1,-,-,13µM,-,?,-
CCCCNC(=O)C1(C)CCN1C(=O)c1ccc(OC)c(F)c1 (stereo unspecified),-,-,-,-,?,-
Cc1c(-c2cccc(Cl)c2)nc2ccccc2c1C(=O)OC/C(O)=C(\C#N)c1nc2ccccc2[nH]1,?,-,21µM,-,15µM,-
COc1ccc(Cl)cc1NC(=O)c1noc2c1CCCC2,-,-,-,-,-,-
COc1ccccc1NC(=O)CN(c1cc(C)cc(C)c1)S(=O)(=O)c1c(C)[nH]c(=O)[nH]c1=O,-,-,-,.,-,.
CCOC(=O)c1c(NC(=O)CSc2nnc(-c3ccccc3C)n2C)sc(C(C)=O)c1C,-,-,11.6µM,-,18.4µM,-
O=C(Nc1ccccc1Cl)c1cc(S(=O)(=O)N2CCCCC2)ccc1N1CCOCC1,?,?,23.1µM,-,?,-
CC1(c2nnnn2-c2ccc3c(c2)OCCO3)CCC(=O)N1Cc1cccc(C(F)(F)F)c1 (stereo unspecified),-,?,?,-,?,-
